HT1080 IDH1KD tx – qHTS for induction of synthetic lethality in tumor cells producing 2HG: qHTS for the HT-1080-IDH1KD cell line; HT-1080 IDH1 knockdown viability, ATP luminescence, 48 h; Potency, µM (titrated, usually from 46.1 µM), without a hit: top-dose activity, negative = toxicity, usual class: cytotoxic; hit rate 2% among 360,000;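 note: 0% = DMSO wells and -100% = cell-free medium wells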
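HT-1080-IDH1KD cells (IDH1 knocked down), 750/well in RPMI with 5% FBS, treated with compound 48 h at 37 degrees C. Viability by CellTiter-Glo luminescence, normalised to DMSO and no-cell wells; concentration-response curves classed.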
TGFb SMAD3 inh – qHTS for Inhibitors of TGF-b | Potency, µM (top dose mostly 46.1 µM), for the others: at the highest dose activity, negative = inhibition, actives largely listed as inhibitors | AID 588855, 2011 | HepG2 CAGA-GFP TGF-b/SMAD3 reporter, GFP fluorescence, 18 h; TGF-beta stimulated, 500 pg/mL final | hit rate 1.2% among 410,000; note: % is set by controls: 0 for no effect and ±100 for the full control effect; nearly all actives have a fitted effect of over 65% in size
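Smad-responsive CAGA-GFP expression was quantified in HEPG2 cells exposed to compounds and 500 pg/mL final TGF-beta for 18 h at 37 degrees C; unstimulated wells defined full inhibition.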
KB-V1 cytotox – qHTS assay for MDR1-selective chemotherapeutics: Primary screen using the drug-selected MDR subline cells KB-V1; Potency, µM (titrated, usually from 46.1 µM), hits mostly cytotoxic; AID 1347076, 2019; hit rate 3.4% among 400,000; KB-V1 MDR cells viability, CellTiter-Glo, 72 h; note: % is set by controls: 0 for no effect and ±100 for the full control effect; nearly all actives have a fitted effect of over 60% in size
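Readout: CellTiter-Glo luminescence, 10 min after addition. Cells: KB-V1 MDR subline, 72 h at 37 degrees C with compound. Analysis: corrected, normalized data fitted to concentration-effect curves.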
KB-3-1 cytotox – qHTS assay for MDR1-selective chemotherapeutics: Primary screen using the parental adenocarcinoma cell KB-3-1; KB-3-1 viability, CellTiter-Glo ATP luminescence, 72 h; Potency, µM (highest dose often 46.1 µM), hits mostly cytotoxic; hit rate 1.4% among 400,000; note: % is set by controls: 0 for no effect and ±100 for the full control effect; nearly all actives have a fitted effect of over 60% in size
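Parental KB-3-1 adenocarcinoma cells in phenol-red-free DMEM with 10% FBS were pin-treated with compounds at several concentrations, incubated 72 h at 37 °C, and viability read by CellTiter-Glo luminescence; concentration-effect curves were fitted after normalization.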
HT1080NT lethal – qHTS for induction of synthetic lethality in tumor cells producing 2HG: qHTS for the HT-1080-NT fibrosarcoma cell line; Potency, µM (highest dose often 46.1 µM), for inactives: at the highest dose activity, negative = less viability, hits mostly cytotoxic; hit rate 1.6% among 360,000; AID 686970, 2013; HT-1080-NT fibrosarcoma viability, CellTiter-Glo ATP luminescence, 48 h;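 note: NT is the 2HG producing partner of a matched IDH1 knockdown line; 0% = DMSO-treated cells and -100% = media-only wells without cells; nearly all actives have a fitted effect of over 55% in size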
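Compounds were tested in concentration-response format on HT-1080-NT cells for 48 hours at 37 degrees C. Cell viability came from CellTiter-Glo luminescence; curves were classified by r2, response magnitude and activity.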
HepG2 tox – qHTS for Inhibitors of TGF-b: Cytotox Counterscreen. HepG2 CAGA-GFP viability, ATP luminescence, 18 h. Potency, µM (doses to about 46.1 µM), for inactives: top-dose activity change, negative = cytotoxicity, most hits filed as cytotoxic. hit rate 0.76% among 410,000
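CellTiter-Glo luminescence gave cytotoxicity after 18 hours at 37 degrees C. The cells were HepG2 CAGA-GFP in 1% FBS DMEM, stimulated with 500 pg/mL TGF-beta after compound addition. %Activity was normalised to no-cell wells (complete cell-killing) and DMSO (no toxicity), and curves were fitted and classified.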
* marks the source's active call; other numbers are inactive results; i = inactive; u = inconclusive; x = not tested or not shown. Most compounds without a hit are left out; they make up all but 6.6% or so of the library. Calls come from the whole dose curve; as a rule, active = well fitted curve in the direction sought with a large enough effect; inconclusive = small, poorly fitted or top-dose-only effect, or another doubt; inactive = no such curve, though single readings can be large; an effect the other way counts as inactive or inconclusive. Potency is the fitted concentration of half-maximal effect.

SMILES	HT1080 IDH1KD tx	TGFb SMAD3 inh	KB-V1 cytotox	KB-3-1 cytotox	HT1080NT lethal	HepG2 tox
O=C(Nc1ccc2nc(SCC(=O)N3CCOCC3)sc2c1)c1ccccc1Cl	x	u	x	x	x	-13%
CN(C)c1ccc(/C=C/c2ccnc3ccccc23)c(F)c1	x	u	u	u	x	-51%
COC(=O)c1ccc(CCc2cc(O)ccc2O)cc1	u	0%	u	i	26µM*	-10%
COc1ccc(CN(Cc2ccco2)C(=O)COc2ccccc2OC)cc1	x	-31%	x	x	x	-32%
Cc1ccc(C2=NN(Cc3nnc(-c4ccccc4)o3)C(=O)SC2)cc1	12%	u	13µM*	i	9%	-28%
COc1ccc(C2=Nn3c(nnc3-c3ccccc3)SC2)cc1OC	u	20%	u	i	-5%	-18%
COC(=O)c1ccc(NC(=O)CC2C(=O)N(c3cccc(OC)c3)C(=O)N2Cc2cccc(OC)c2)cc1 (centres undefined)	x	-21%	x	x	x	-15%
CCOC(=O)c1ccc(N2C(=O)c3n[nH]c(-c4cccs4)c3C2c2cccc(O)c2)cc1 (centres undefined)	x	11µM*	u	u	x	-82%
Cc1ccc(-c2nn(-c3ccccc3)cc2C=O)o1	18µM*	-7%	i	u	u	-11%
Cc1ccccc1C(=O)Nc1ccc(C(=O)N/N=C/c2ccc(O)cc2)cc1	u	6%	i	i	8.2µM*	-29%
CNC(=O)/C(C#N)=C/c1c(N(Cc2ccccc2)Cc2ccccc2)nc2ccccn2c1=O	0%	u	2.6µM*	i	4%	6%
Cc1coc2c1C(=O)C(=O)c1c-2ccc2c(C)cccc12	-14%	-13%	9.2µM*	9.2µM*	-11%	-18%
O=C(/C=C/c1ccncc1)c1ccc2c(c1)OCCO2	18µM*	u	u	23µM*	u	-88%
O=CNc1cc(-c2ccccc2)cn2c(-c3ccc(F)c(Cl)c3)cnc12	u	-19%	u	i	-12%	2%
NC(=O)C1CCN(CC(=O)Nc2ccccc2Sc2ccccc2)CC1	11%	8%	21µM*	i	1%	4%
COc1ccc(/C=N/NC(=O)c2cc3c(OC)ccc(OC)c3[nH]2)cc1O	0.41µM*	u	9.2µM*	2.9µM*	2.3µM*	-58%
O=C(Nc1ccc(OC(F)(F)F)cc1)c1[nH]ncc1[N+](=O)[O-]	-12%	11µM*	i	i	-22%	-37%
O=C(CN1C(=O)CC(c2ccccc2)=Nc2ccccc21)Nc1ccc(Br)cc1	x	-4%	i	i	x	-9%
CCOc1ccccc1CNC(=O)C1CCN(c2nnc(-n3c(C)ccc3C)s2)CC1	x	x	x	x	x	-20%
CCn1c2ccccc2c2n[nH]c(=S)nc21	0%	-10%	6.5µM*	u	13%	-4%
Cc1cc(C)n2c(NC3CCCCC3)c(-c3ccc(F)cc3)nc2n1	8%	x	u	i	-1%	x
COc1ccc(-c2nc3ccc(C)cn3c2NCc2ccccc2)cc1SC1CCCCC1	u	20µM*	i	i	u	-81%
O=C(C1CCN(S(=O)(=O)Cc2ccccc2)CC1)N1CCN(c2cccc(C(F)(F)F)c2)CC1	x	25%	i	i	x	-11%
COc1ccc(CNC(=O)C2CCCN(C(=O)c3cnn(-c4ccc(F)cc4)c3-n3cccc3)C2)cc1 (centres undefined)	x	-4%	13µM*	u	x	-6%
O=C(Nc1ccc(F)c(Cl)c1)c1ccc2sc([C@@H]3O[C@H](CO)[C@H](O)[C@H](O)[C@H]3O)nc2c1	7%	11%	i	i	3%	4%
SMILES	HT1080 IDH1KD tx	TGFb SMAD3 inh	KB-V1 cytotox	KB-3-1 cytotox	HT1080NT lethal	HepG2 tox
Cc1ccc(-n2nc(C(=O)Nc3ccc(F)cc3F)c3c4ccccc4n(C)c3c2=O)cc1	x	-9%	i	i	x	-15%
O=S1(=O)CCOC[C@H](c2ccccc2)N1Cc1ccc(Cl)cc1Cl	x	u	u	u	x	-36%
COc1ccc(/C=C/C(=O)c2c(O)c(OC)c3occc3c2OC)cc1OC	11µM*	x	x	x	18µM*	x
CC(=O)N1CCc2c(sc3c2c(=O)n(-c2ccccc2Cl)c(=O)n3C)C1	x	0%	i	i	x	4%
Cc1cc(OCCCn2c(CCNC(=O)C3CCCCC3)nc3ccccc32)ccc1Cl	x	u	x	x	x	-115%
Oc1c(C(c2ccc(Cl)cc2Cl)N2CCN(Cc3ccccc3)CC2)sc2nc(-c3ccco3)nn12 (centres undefined)	x	u	i	i	x	16µM*
COc1ccc(CCNC(=O)C(C)n2nc(C)c3sc4ccccc4c3c2=O)c(OC)c1 (centres undefined)	x	x	x	x	x	0%
COc1ccc(-n2c(SCC(=O)NC3CCCCC3)nc3ccsc3c2=O)cc1	7%	0%	2.1µM*	i	-7%	8%
COc1ccc(C(=O)NC(C)c2ccncc2)cc1S(=O)(=O)N(C)Cc1ccccc1 (centres undefined)	3%	-5%	i	u	-2%	-4%
COc1cc(C(=O)N2CC(=O)Nc3ccccc32)cc(OC)c1OC	u	-14%	u	u	u	4%
CN(C)CCCN1c2ccccc2CCc2ccccc21	-4%	18%	u	i	-2%	-6%
Oc1ccccc1C1C=C(c2ccc3c(c2)OCO3)NC(c2c(F)cccc2Cl)N1 (centres undefined)	x	u	x	x	x	-87%

Bioassay records deposited in PubChem by National Center for Advancing Translational Sciences (NCATS).
